Data published in PubChem BioAssay AID1159580 (chemical genetic matrix, 2015).
Values joined by “and” are separate entries in the source; they are usually repeats but may differ in a detail not shown here. Equal entries are not always repeated. The whole screen tested about 5,500 compounds, of which about 2,000 (36%) were called active. Inconclusive results (about 18%) are left out. Rule as the data show it: active = normalized growth mostly below about 0.91 (no sharp cut-off); inconclusive = no clear call, values can overlap the other calls; inactive = mostly above about 0.92. The list shows a part of the results. Where a structure was tested more than once in an assay, its records may differ in their call.

Assay: chemical genetic growth profiling, strain panel (AID 1159580);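 also: tested at 20 µM; growth read once vehicle control cultures reached saturation at 30 °C; 1 = growth at the plate median or of vehicle wells; lower values mean less growth of the strain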
Settings: growth OD

Measured: normalized growth

Fc1ccc(C(c2ccc(F)cc2)N2CCN(C/C=C/c3ccccc3)CC2)cc1
active: S. cerevisiae deletion strains, locus YNL209W, strain ssb2, stronger effect = lower value 0.573 | S. cerevisiae deletion strains, locus YNL248C, strain rpa49, stronger effect = lower value 0.227 | S. cerevisiae deletion strains, locus YNL322C, strain KRE1 (second series), stronger effect = lower value 0.244 | S. cerevisiae deletion strains, locus YNR049C, strain mso1, stronger effect = lower value 0.334 | S. cerevisiae deletion strains, locus YOR001W, strain rrp6, stronger effect = lower value 0.314 | S. cerevisiae deletion strains, locus YOR070C, strain gyp1, stronger effect = lower value 0.126 | S. cerevisiae deletion strains, locus YOR080W, strain dia2, stronger effect = lower value 0.423 | S. cerevisiae deletion strains, locus YOR083W, strain WHI5, stronger effect = lower value 0.36 | S. cerevisiae deletion strains, locus YOR106W, strain vam3, stronger effect = lower value 0.33 | S. cerevisiae deletion strains, locus YOR265W, strain rbl2, stronger effect = lower value 0.251 | S. cerevisiae deletion strains, locus YOR270C, strain vph1, stronger effect = lower value 0.156 | S. cerevisiae deletion strains, locus YOR290C, strain snf2, stronger effect = lower value 0.245 | S. cerevisiae deletion strains, locus YPL051W, strain arl3, stronger effect = lower value 0.474 | S. cerevisiae deletion strains, locus YPL078C, strain atp4, stronger effect = lower value 0.316 | S. cerevisiae deletion strains, locus YPL106C, strain sse1, stronger effect = lower value 0.223 | S. cerevisiae deletion strains, locus YPL240C, strain hsp82, stronger effect = lower value 0.338
inactive: S. cerevisiae deletion strains, locus YNL128W, strain TEP1, stronger effect = lower value 0.969 | S. cerevisiae deletion strains, locus YNL183C, strain NPR1, stronger effect = lower value 0.927 | S. cerevisiae deletion strains, locus YNL197C, strain WHI3, stronger effect = lower value 1.08 | S. cerevisiae deletion strains, locus YNL233W, strain BNI4, stronger effect = lower value 0.981 | S. cerevisiae deletion strains, locus YNL250W, strain rad50, stronger effect = lower value 0.992 | S. cerevisiae deletion strains, locus YNL271C, strain bni1, stronger effect = lower value 0.984 | S. cerevisiae deletion strains, locus YNL298W, strain CLA4, stronger effect = lower value 0.99 | S. cerevisiae deletion strains, locus YNL307C, strain MCK1, stronger effect = lower value 0.992 | S. cerevisiae deletion strains, locus YNL322C, strain KRE1, stronger effect = lower value 0.989 and 0.962 | S. cerevisiae deletion strains, locus YNR052C, strain pop2, stronger effect = lower value 0.933 | S. cerevisiae deletion strains, locus YOL006C, strain TOP1, stronger effect = lower value 0.81 | S. cerevisiae deletion strains, locus YOL012C, strain htz1 1.09 | S. cerevisiae deletion strains, locus YOL147C, strain pex11, stronger effect = lower value 0.984 | S. cerevisiae deletion strains, locus YOR061W, strain CKA2, stronger effect = lower value 0.982 | S. cerevisiae deletion strains, locus YOR069W, strain VPS5, stronger effect = lower value 0.995 | S. cerevisiae deletion strains, locus YOR083W, strain WHI5 (second series), stronger effect = lower value 1.05 | S. cerevisiae deletion strains, locus YOR136W, strain idh2, stronger effect = lower value 0.989 | S. cerevisiae deletion strains, locus YOR144C, strain elg1, stronger effect = lower value 0.982 | S. cerevisiae deletion strains, locus YOR184W, strain ser1, stronger effect = lower value 1.03 | S. cerevisiae deletion strains, locus YOR231W, strain MKK1, stronger effect = lower value 1 | S. cerevisiae deletion strains, locus YOR316C, strain cot1, stronger effect = lower value 0.967 | S. cerevisiae deletion strains, locus YPL055C, strain LGE1, stronger effect = lower value 0.96 | S. cerevisiae deletion strains, locus YPL241C, strain CIN2, stronger effect = lower value 0.981 | S. cerevisiae deletion strains, locus YPL256C, strain CLN2, stronger effect = lower value 0.97 | S. cerevisiae deletion strains, locus YPR119W, strain clb2, stronger effect = lower value 0.979 | S. cerevisiae deletion strains, locus YPR141C, strain kar3, stronger effect = lower value 0.999 | S. cerevisiae deletion strains, locus YPR163C, strain tif3, stronger effect = lower value 0.959 | S. cerevisiae deletion strains, locus YPR167C, strain met16, stronger effect = lower value 0.964 | S. cerevisiae deletion strains, strain wtn01, stronger effect = lower value 0.957 | S. cerevisiae strains, strain wild type, stronger effect = lower value 0.984
0.959 (inactive) and 0.788 (active): S. cerevisiae deletion strains, locus YNL153C, strain GIM3, stronger effect = lower value
